Source: PubChem BioAssay AID1159580 (chemical genetic matrix, 2015)
Where “and” joins values, the source holds several entries; their conditions need not be identical. Equal values may be shown once. Among all 5,500 compounds or so, about 2,000 (36%) were called active. Inconclusive results (about 18%) are left out. Rule as the data show it: active = normalized growth mostly below about 0.91 (no sharp cut-off); inconclusive = no clear call, values can overlap the other calls; inactive = mostly above about 0.92. Some of the results follow.

Experiment: chemical genetic growth profiling, strain panel (AID 1159580);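 also: tested at 20 µM; growth read once vehicle control cultures reached saturation at 30 °C; 1 = growth at the plate median or of vehicle wells; lower values mean less growth of the strain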
Conditions: S. cerevisiae deletion strains, growth OD

Measured: normalized growth

CCCCNC(=O)NS(=O)(=O)c1ccc(C)cc1
inactive: locus YAL013W, strain DEP1, hits give low values 0.995 | locus YAL021C, strain ccr4, hits give low values 1.02 | locus YAL026C, strain drs2, hits give low values 1.01 | locus YAL030W, strain snc1, hits give low values 1.02 | locus YAL040C, strain CLN3, hits give low values 0.997 | locus YBL061C, strain skt5, hits give low values 1.01 | locus YBR009C, strain hhf1, hits give low values 0.973 | locus YBR021W, strain FUR4, hits give low values 1.01 | locus YBR023C, strain chs3, hits give low values 1.02 | locus YBR171W, strain sec66, hits give low values 1.01 | locus YBR229C, strain ROT2, hits give low values 0.993 | locus YBR231C, strain swc5, hits give low values 1.01 | locus YBR279W, strain paf1, hits give low values 0.995 | locus YCL011C, strain gbp2, hits give low values 1 | locus YCL016C, strain dcc1, hits give low values 0.993 | locus YCL029C, strain bik1, hits give low values 0.979 | locus YCL061C, strain MRC1 (second series), hits give low values 1 | locus YCL061C, strain MRC1, hits give low values 1.01 | locus YCL069W, strain vba3, hits give low values 1.02 | locus YCR088W, strain abp1, hits give low values 1.02 | locus YDL005C, strain med2, hits give low values 1.01 | locus YDL035C, strain GPR1, hits give low values 0.989 | locus YDL040C, strain nat1, hits give low values 1.01 | locus YDL074C, strain BRE1, hits give low values 1.02 | locus YDL101C, strain DUN1, hits give low values 1.01 | locus YDL134C, strain PPH21, hits give low values 1 | locus YDL185W, strain tfp1, hits give low values 0.953 | locus YDL192W, strain arf1, hits give low values 0.97 | locus YDR001C, strain nth1, hits give low values 1.02 | locus YDR069C, strain doa4, hits give low values 1.02 | locus YDR101C, strain arx1, hits give low values 0.994 | locus YDR137W, strain rgp1, hits give low values 0.978 | locus YDR159W, strain sac3, hits give low values 0.93 | locus YDR162C, strain NBP2, hits give low values 0.974 | locus YDR195W, strain ref2 1.01 | locus YDR297W, strain sur2, hits give low values 1.01 | locus YDR318W, strain mcm21, hits give low values 0.978 | locus YDR334W, strain swr1, hits give low values 1.01 | locus YDR335W, strain msn5, hits give low values 1.01 | locus YDR363W, strain ESC2, hits give low values 1.01 | locus YDR388W, hits give low values 0.974 | locus YDR392W, strain spt3, hits give low values 0.927 | locus YDR502C, strain sam2, hits give low values 0.985 | locus YEL003W, strain gim4, hits give low values 1.02 | locus YEL037C, strain rad23, hits give low values 1.01 | locus YEL061C, strain CIN8 (second series), hits give low values 1.01 | locus YEL061C, strain CIN8, hits give low values 0.99 | locus YER002W, strain NOP16, hits give low values 1 | locus YER015W, strain faa2, hits give low values 1.01 | locus YER016W, strain bim1, hits give low values 0.988 | locus YER110C, hits give low values 0.982 | locus YER111C, strain swi4, hits give low values 1.02 | locus YER155C, strain BEM2 (second series), hits give low values 1.04 | locus YER155C, strain BEM2, hits give low values 0.985 | locus YER167W, strain BCK2, hits give low values 0.994 | locus YFR010W, strain ubp6, hits give low values 1.02 | locus YGL078C, strain dbp3, hits give low values 0.989 | locus YGL086W, strain mad1, hits give low values 1 | locus YGL167C, strain pmr1, hits give low values 1.01 | locus YGL173C, strain kem1, hits give low values 1.03 | locus YGL227W, strain vid30, hits give low values 1.01 | locus YGL240W, strain doc1, hits give low values 1.01 | locus YGL248W, strain PDE1, hits give low values 1 | locus YGL253W, strain hxk2, hits give low values 1 | locus YGR078C, strain PAC10, hits give low values 1.01 | locus YGR135W, strain pre9, hits give low values 0.986 | locus YGR252W, strain gcn5, hits give low values 1.21 | locus YHR013C, strain ard1, hits give low values 0.992 | locus YHR027C, strain rpn1, hits give low values 1 | locus YHR030C, strain SLT2, hits give low values 0.99 and 0.938 | locus YHR079C, strain IRE1 (second series), hits give low values 0.98 | locus YHR079C, strain IRE1, hits give low values 0.964 | locus YHR094C, strain hxt1, hits give low values 0.979 | locus YHR129C, strain ARP1, hits give low values 0.996 | locus YHR142W, strain chs7, hits give low values 1.02 | locus YHR200W, strain rpn10, hits give low values 0.985 | locus YIL066C, strain RNR3, hits give low values 0.988 | locus YIL073C, strain SPO22, hits give low values 0.831 | locus YIL125W, strain kgd1, hits give low values 0.962 | locus YIR030C, strain dcg1, hits give low values 0.982 | locus YJL092W, strain hpr5, hits give low values 1.01 | locus YJL095W, strain BCK1 (second series), hits give low values 1.02 | locus YJL095W, strain BCK1, hits give low values 1.01 and 0.954 | locus YJL115W, strain asf1, hits give low values 1 | locus YJL129C, strain trk1, hits give low values 1.01 | locus YJL134W, strain LCB3, hits give low values 0.99 | locus YJL154C, strain vps35, hits give low values 1.01 | locus YJL164C, strain tpk1, hits give low values 1 | locus YJL166W, strain qcr8, hits give low values 1.02 | locus YJL168C, strain set2, hits give low values 0.981 | locus YJL187C, strain SWE1 (second series), hits give low values 0.982 | locus YJL187C, strain SWE1, hits give low values 1.02 | locus YJR043C, strain POL32, hits give low values 1.02 | locus YJR066W, strain TOR1, hits give low values 0.92
